Our source for the Percent Effect values is ChEMBL document CHEMBL3988442, “University of Dundee, Small-Polar-MMV Screening Library” (2021).

Test [1] concerns the target T1, Aspartate--tRNA(Asp/Asn) ligase (Mycobacterium tuberculosis (strain ATCC 25618 / H37Rv)) (UniProt P9WFW3). Note: in the data most compounds retested in dose-response had high values.
T1 sequence (whole entry): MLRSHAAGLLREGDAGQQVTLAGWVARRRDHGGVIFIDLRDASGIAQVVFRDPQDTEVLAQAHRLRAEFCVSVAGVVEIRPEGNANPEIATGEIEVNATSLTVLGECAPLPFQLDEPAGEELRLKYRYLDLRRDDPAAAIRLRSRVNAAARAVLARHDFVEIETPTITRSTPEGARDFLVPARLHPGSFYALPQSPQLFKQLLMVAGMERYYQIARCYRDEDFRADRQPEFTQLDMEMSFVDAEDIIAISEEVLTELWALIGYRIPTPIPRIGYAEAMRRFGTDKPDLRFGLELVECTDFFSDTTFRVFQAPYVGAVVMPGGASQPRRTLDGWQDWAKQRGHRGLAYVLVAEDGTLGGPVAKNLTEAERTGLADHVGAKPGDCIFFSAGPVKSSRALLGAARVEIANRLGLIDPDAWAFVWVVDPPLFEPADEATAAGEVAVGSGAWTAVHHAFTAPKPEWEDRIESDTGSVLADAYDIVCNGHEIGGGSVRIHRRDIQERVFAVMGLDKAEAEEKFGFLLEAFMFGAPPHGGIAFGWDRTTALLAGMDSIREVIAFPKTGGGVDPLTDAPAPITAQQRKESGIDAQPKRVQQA
The test can be described thus: Assay for Asp RNA synthetase-1 from Mycobacterium tuberculosis. The format is functional. Further details: scale not given: direction of the effect not stated beside the values. The conditions noted are these: 30 µM.

Test [2] addresses Shiga toxin 2 (Escherichia coli O157:H7) (UniProt P09385+P09386). As to the kind of experiment: E. coli 0.157:H7 Shiga Toxin SOP - stx2 screening assay. The format is functional. Further details: scale not given: direction of the effect not stated beside the values. The conditions noted are these: 30 µM.

For `O=C(NCCc1ccccn1)C1=NN(c2ccccc2)C(=O)CN1`, the Percent Effect is 11.3% in test [1] and 1.11% in test [2].

For the molecule `NC(=O)N1CCC2(CC1)CN(Cc1cccnc1)C(=O)CO2`, the Percent Effect in test [1] is 0.66%; in test [2], -1.38%.

As for `Cn1nc(C2CN(C(=O)c3cscn3)C2)c2nccnc21`, the Percent Effect in test [1] was 2.04%; in test [2], 8.15%.

For `Cc1c(C(=O)NCC(C)C)nnn1-c1cccc2c1CCN(C)C2`, the Percent Effect in test [1] was 0.928%; in test [2] it was -7.34%.

`O=C(c1cccnc1-n1cncn1)N1CCN(CC2CC2)CC1`: the results for the Percent Effect in test [1] and in test [2] were 0.524% and -1.68%, respectively.

For the molecule `Cc1nn(CC(=O)N2CCC(Nc3cccnn3)CC2)c(C)c1Cl`, the Percent Effect is -1.63% in test [1] and -23.6% in test [2].

Turning to `Cc1cc(C)n(C2CCCN(C(=O)c3ccc(NC4CC4)nc3)C2)n1` (centres undefined), the Percent Effect in test [1] is -1.9%; in test [2], 27%.

For `CNS(=O)(=O)CCCN1CCCC1c1noc(C2CC2)n1` (centres undefined), the Percent Effect in test [1] is -2.37%; in test [2] it was 4.89%.

Regarding `COc1ccc(CCN2CCCC2Cn2nc(C)nc2C)cc1` (centres undefined), the Percent Effect in test [1] is -3.2%; in test [2], -22.5%.

For the molecule `c1csc(N2CCCN(Cc3nc(C4CC4)no3)CC2)n1`, the Percent Effect was -1.91% in test [1] and 12.8% in test [2].

In the case of `CNC(=O)C1Cn2ccnc2C2(CCN(Cc3cccnc3)CC2)O1` (centres undefined), the Percent Effect in test [1] was -0.0764%; in test [2], 3.87%.

Consider `COC(=O)CCC(=O)N1CCc2[nH]nc(-c3ccc4c(c3)OCO4)c2C1`, for which the Percent Effect in test [1] is -1.06%; in test [2], -8.22%.

Regarding `Cc1nn(C)c(C)c1C1CCCN1C(=O)c1ccc(Cl)o1` (centres undefined), the Percent Effect was -1.9% in test [1] and -17.4% in test [2].

In the case of `Cc1nc(C)c(CC(=O)Nc2ncc(C)s2)c(=O)[nH]1`, the Percent Effect in test [1] is -3.61%; in test [2], 30.1%.

Turning to `COCC1c2nnn(CC3CC3)c2CCN1C(=O)c1cccc(F)c1` (centres undefined), the results for the Percent Effect in test [1] and in test [2] were -5.71% and 7.97%, respectively.

For the molecule `Cc1cnn(C(C)C2CC2)c1NC(=O)c1ccncc1` (centres undefined), the figures for the Percent Effect in test [1] and in test [2] were 4.07% and 1.34%, respectively.

In the case of `CCCc1n[nH]c(C2CN(C(=O)c3cc(F)ccc3OC)CCO2)n1` (centres undefined), the Percent Effect in test [1] is 0%; in test [2], 29.8%.

On to `COCCN1CC[C@H](O)[C@@H]1Cc1ccccc1`, for which the Percent Effect in test [1] was -4.18%; in test [2], -34.6%.

Turning to `O=C(NCCNc1cnccn1)N1CCCC1`, the Percent Effect was -2.84% in test [1] and 2.11% in test [2].

On to `CN(C)CC1CN(Cc2csc(C3CCCC3)n2)CCO1` (centres undefined), for which the Percent Effect was found to be 1.38% in test [1] and 14.5% in test [2].

As to `COCc1n[nH]/c(=N/C(=O)COc2cnc(C)cc2O)s1`, the Percent Effect in test [1] is -2.13%; in test [2], -48.9%.

As for `CCNc1cc2c(nn1)CCN(C(=O)c1ccc(CNC(C)=O)o1)C2`, the Percent Effect in test [1] was 5.42%; in test [2], -44.4%.

With `Cn1cc(N2CCC(NC(=O)c3c(F)cccc3F)C2=O)cn1` (centres undefined), the results for the Percent Effect in test [1] and in test [2] were 0.409% and -11.8%, respectively.

As to `Cc1ccccc1S(=O)(=O)N1CCCCC1c1ccn[nH]1` (centres undefined), the Percent Effect in test [1] was found to be 0.632%; in test [2], 35.1%.

For `CC(CNC(=O)c1ccc(F)cc1Cl)N1CCCC1` (centres undefined), the Percent Effect in test [1] is 0.39%; in test [2], -4.69%.

Take `CN(C)c1cncc(C2CCN(C(=O)CO)CC2)n1`: the Percent Effect is 2.1% in test [1] and 7.95% in test [2].

For `O=c1ccc(-c2cccs2)nn1CN1CCCCCC1`, the Percent Effect is -1.83% in test [1] and -4.33% in test [2].

Consider `CC(=O)N1CCCN(C(=O)c2ccn(-c3cccc(Cl)c3)n2)CC1`, for which the Percent Effect in test [1] came to 3%; in test [2], 5.49%.

On to `Cc1ccc(C(=O)N2CCN(CC(O)c3ccc(F)cc3)CC2)s1` (centres undefined), for which the results for the Percent Effect in test [1] and in test [2] were 0.567% and 32.2%, respectively.

In the case of `c1csc(-c2nc(CN3CCOC(Cn4cccn4)C3)co2)c1` (centres undefined), the Percent Effect in test [1] came to 9.95%; in test [2], 13.2%.

For the molecule `CCc1nccn1C1CCCN(C(=O)c2cc3nc(C)ccc3o2)C1` (centres undefined), the Percent Effect in test [1] was -2.42%; in test [2] it was 20.3%.

With `Cc1ccc2oc(CNC(C)c3nnc4n3CCCC4)cc2c1` (centres undefined), the Percent Effect in test [1] is -1.73%; in test [2], -34.3%.

As to `CN(Cc1nc2c(cnn2C)c(=O)[nH]1)Cc1ccc(F)cc1F`, the Percent Effect in test [1] was -2.26%; in test [2], -10.7%.

`CCOCCOc1ccccc1C(=O)N1CCCC(c2ncc[nH]2)C1` (centres undefined): the Percent Effect was 7.07% in test [1] and -32.6% in test [2].

Consider `Cc1ccn(-c2ccc(C(=O)N3CCCC(C(N)=O)C3)cc2)n1` (centres undefined), for which the Percent Effect in test [1] is -3.4%; in test [2], 8.96%.

`CCc1noc(CN2CCCN(C(N)=O)CC2)n1`: the Percent Effect in test [1] was -1.28%; in test [2] it was 5.08%.

Regarding `c1cnnc(NCC2CN(CCN3CCCCC3)CCO2)c1` (centres undefined), the Percent Effect is -4.13% in test [1] and -5.19% in test [2].

Turning to `Cc1ccc(NC2CCN(C(=O)c3cccc(F)c3F)CC2)nn1`, the Percent Effect in test [1] is -4.5%; in test [2], -17%.

For the molecule `CN(CC1CCCCC1)C(=O)c1ccc(-n2ncc(C#N)c2N)cc1`, the figures for the Percent Effect in test [1] and in test [2] were -2.55% and -24.4%, respectively.

In the case of `Cc1ccc(NC2CCN(C(=O)COCC(F)(F)F)CC2)nn1`, the Percent Effect is -0.48% in test [1] and -13.9% in test [2].

`COc1cc(CN(C)C(=O)Nc2cc(C)on2)ccc1SC`: the Percent Effect is 2.27% in test [1] and -8.55% in test [2].

As for `O=C(CC1CCCC1)N1C[C@@H]2CCN(c3cccnc3)C[C@@H]2C1`, the results for the Percent Effect in test [1] and in test [2] were 2% and -5.1%, respectively.

As to `CNc1nc(CNC(=O)Nc2ccccc2-c2noc(C)n2)cs1`, the Percent Effect was -2.92% in test [1] and 13.1% in test [2].

For the molecule `C=C(C)C(=O)N1CCC(C(=O)c2cc(C)cnc2N)CC1`, the values for the Percent Effect in test [1] and in test [2] were -5.78% and -12%, respectively.

Take `Cc1ncc(-c2ccnc(N3CCCCC3)n2)c(=O)[nH]1`: the results for the Percent Effect in test [1] and in test [2] were -2.84% and -19.6%, respectively.

As for `CCCc1nc(CN2CCCC(Cn3cncn3)C2)no1` (centres undefined), the Percent Effect in test [1] was -3.39%; in test [2], -26.6%.

For `CC(=O)N1CC[C@H]2OCC[C@@H](C(=O)N3CCCCO3)[C@@H]2C1`, the Percent Effect in test [1] was 0.958%; in test [2], -16.9%.
